Screens from PubChem BioAssay.
D3 ag: D3 dopamine receptor (human) agonism. P35462. D3R DiscoveRx beta-arrestin cells, luminescence, 90 min. max activation, %. 410,000 tested, 0.58% active. AID 652048; in the data active = max activation above about 30%; note: 0% is about no effect
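Agonist-mode cell screen: cells plated at 1500/well and incubated overnight at 37 °C, then exposed to library compounds for 90 min at 37 °C. Detection reagent was added for 30–60 min at room temperature, and luminescence was read.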
D1 ag: activates the human D1 dopamine receptor; P21728; HEK293 T-REx D1 cells, calcium flux, agonist mode; activation, % at 2 µM; 360,000 tested, 1% active; in the data active = activation above about 30%; note: 0% is about no effect
Target sequence (P21728 whole entry, looked up): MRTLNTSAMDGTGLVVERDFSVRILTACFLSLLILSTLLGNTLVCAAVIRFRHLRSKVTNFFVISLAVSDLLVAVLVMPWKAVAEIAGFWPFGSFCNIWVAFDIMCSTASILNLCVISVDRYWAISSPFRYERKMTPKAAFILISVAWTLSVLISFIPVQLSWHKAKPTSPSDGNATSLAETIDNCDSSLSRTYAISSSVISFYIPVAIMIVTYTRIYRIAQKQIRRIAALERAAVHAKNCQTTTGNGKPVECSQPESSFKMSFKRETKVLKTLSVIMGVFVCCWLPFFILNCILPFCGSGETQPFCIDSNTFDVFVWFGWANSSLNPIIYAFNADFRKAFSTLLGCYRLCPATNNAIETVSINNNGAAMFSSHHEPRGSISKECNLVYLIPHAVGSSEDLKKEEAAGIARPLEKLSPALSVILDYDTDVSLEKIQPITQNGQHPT
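Inducible HEK293 T-REx D1 cells, force-coupled to calcium signalling, were plated at 4000 cells/well with tetracycline and held overnight at 30 C. After no-wash calcium dye loading, compound-evoked calcium rise over 180 s flagged agonists.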
D1 potentiator: potentiators of human D1 dopamine receptor; P21728; HEK293 TREx D1 cells, calcium flux, dopamine EC20 potentiation; potentiation, % at 10 µM; 360,000 tested, 0.036% active; in the data active = potentiation above about 30%; note: 0% is about no effect
D1 antag: antagonists of human D1 dopamine receptor; activity change, negative = inhibition, % at 10 µM; HEK293 TREx D1 cells, calcium flux, dopamine EC80; active compounds read low; P21728; 360,000 tested, 3.2% active; in the data active = activity change below about -30%; note: % is set by controls: 0 for no effect and ±100 for the full control effect
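Using tetracycline-induced force-coupled D1 Hek293 cells and a calcium dye, signals were followed for 180 s after compound, then for 180 s after EC80 dopamine, to detect inhibitors.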
D3 antag: antagonists of human D3 dopamine receptor; P35462; D3R cells, DiscoveRx beta-arrestin luminescence, antagonist mode; active compounds read low; max response, negative = inhibition, %; 360,000 tested, 2.5% active; AID 652054; in the data active = max response below about -50%; inconclusive = no clear call, values can overlap the other calls; note: % is set by controls: 0 for no effect and ±100 for the full control effect
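Cells expressing the human receptor were seeded at 1500 cells/well, incubated overnight at 37 degrees C in 5% CO2, then exposed to library compounds with dopamine controls for 90 minutes at 37 degrees C before luminescent detection.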
* marks the source's active call; other numbers are inactive results. The list is not random: actives were taken first. Their share in the collection is about 6%.

What do the screens show for `COc1ccc(/C=N/Nc2ccccc2C(=O)O)cc1Cn1cc([N+](=O)[O-])cn1`?
D3 ag: -9; D1 ag: 1; D1 potentiator: -10; D1 antag: -32*; D3 antag: 2

Results for CCCc1cc(=O)[nH]c(Nc2cc(OC)ccc2OC)n1 ?
D3 ag: -23; D1 ag: 0; D1 potentiator: -7; D1 antag: -11; D3 antag: -52*

How did COc1ccc(NC(=O)CSc2nc(N)c(C#N)cc2C#N)cc1 do in these assays?
D3 ag: -29; D1 ag: 0; D1 potentiator: -1; D1 antag: 0; D3 antag: -27

What do the screens show for `CN(C)CCNC(=O)c1sc2nc(-c3ccccc3)cc(C(F)(F)F)c2c1N`?
D3 ag: -18; D1 ag: 37*; D1 potentiator: -4; D1 antag: 3; D3 antag: 16

Results for CCN(c1ccc(C)cc1C)S(=O)(=O)c1nnc(NC(=O)C(C)(C)C)s1 ?
D3 ag: -9; D1 ag: 0; D1 potentiator: -12; D1 antag: 0; D3 antag: -74*

How did O=C(CCc1nc(-c2ccccc2F)no1)NCc1ccco1 do in these assays?
D3 ag: 1; D1 ag: 1; D1 potentiator: 0; D1 antag: 10; D3 antag: -88*

How did Cc1onc(-c2ccccc2)c1C(=O)N1CCCC1 do in these assays?
D3 ag: 10; D1 ag: 3; D1 potentiator: -10; D1 antag: -37*; D3 antag: -1

Results for Cc1cc(C)c(NC(=O)Cn2c(=O)n(CCC(=O)N3CCc4ccccc4C3)c(=O)c3ccccc32)c(C)c1 ?
D3 ag: -13; D1 ag: 16; D1 potentiator: 0; D1 antag: -5

Results for COc1ccc(N2C(=O)Cc3cc(OC)c(OC)cc3C2c2ccc(F)cc2)cc1 (configuration not stated) ?
D3 ag: -10; D1 ag: 3; D1 potentiator: -1; D1 antag: 6

Results for O=C(CN1CCN(c2cccc(Cl)c2)CC1)Nc1nccs1 ?
D3 ag: 0; D1 ag: 8; D1 potentiator: -8; D1 antag: -23; D3 antag: 4

Results for CCCNC(=O)COC(=O)c1cc(C)nc2ccccc12 ?
D3 ag: 0; D1 ag: 2; D1 potentiator: 0; D1 antag: 5; D3 antag: -2

Results for Cc1ccc2c(c1)c1c(c(=O)n(-c3ccccc3C)c(=O)n1Cc1ccccc1F)n2C ?
D3 ag: 1; D1 ag: 3; D1 potentiator: -1; D1 antag: 1

What do the screens show for `CCOc1ccccc1CNC(=O)CCC(=O)N1CCSc2ccccc21`?
D3 ag: -4; D1 ag: 6; D1 potentiator: -2; D1 antag: 1

Results for Cc1ccc(C(=O)c2cc([N+](=O)[O-])ccc2N2CCCCC2)cc1 ?
D3 ag: -8; D1 ag: 2; D1 potentiator: 2; D1 antag: -6; D3 antag: -65*

What do the screens show for `O=C(Nc1ccc(F)cc1)Nc1csc2c1CCCC2`?
D3 ag: -18; D1 ag: 19; D1 potentiator: -6; D1 antag: -32*

Results for CC(Sc1n[nH]c(-c2ccccc2)n1)C(=O)c1c(N)n(C)c(=O)n(C)c1=O (configuration not stated) ?
D3 ag: 2; D1 ag: 3; D1 potentiator: -2; D1 antag: 3; D3 antag: 3

How did CN(C)C(CNC(=O)Nc1cccc(Cl)c1)c1cccnc1 (configuration not stated) do in these assays?
D3 ag: -4; D1 ag: 3; D1 potentiator: -11; D1 antag: -14; D3 antag: -52*

How did CCN1CC=C2C(C#N)=C(N)C(C#N)(C#N)C(c3cc(Cl)ccc3Cl)C2C1 (configuration not stated) do in these assays?
D3 ag: -18; D1 ag: 6; D1 potentiator: -5; D1 antag: 20; D3 antag: -90*

What do the screens show for `COc1cc(C(=O)NCc2nnc(SCC(=O)NCCc3ccccc3)o2)cc(OC)c1OC`?
D3 ag: 5; D1 ag: 1; D1 potentiator: -1; D1 antag: 4; D3 antag: -7

How did CCOc1nc(NC(=O)NS(=O)(=O)Oc2cccc(F)c2)nc(-c2ccccc2)n1 do in these assays?
D3 ag: 5; D1 ag: -1; D1 potentiator: -2; D1 antag: -1

How did Cc1nc2c(cc1N)nc(C)n2Cc1ccccc1 do in these assays?
D3 ag: -10; D1 ag: 3; D1 potentiator: -2; D1 antag: -1; D3 antag: -51*

How did Cc1ccc(NC(=O)Cn2cc(S(=O)(=O)c3ccc(F)cc3)c(=O)c3cc4c(cc32)OCO4)cc1 do in these assays?
D3 ag: 6; D1 ag: 1; D1 potentiator: -2; D1 antag: 2

How did CNS(=O)(=O)c1cccc(C(=O)NCC(c2cccs2)N(C)C)c1 (configuration not stated) do in these assays?
D3 ag: -7; D1 ag: 2; D1 potentiator: -8; D1 antag: -9; D3 antag: -72*

How did COc1ccccc1NS(=O)(=O)c1cc(C(=O)NCC(c2ccco2)N(C)C)ccc1C (configuration not stated) do in these assays?
D3 ag: -29; D1 ag: 2; D1 potentiator: -4; D1 antag: -4; D3 antag: inconclusive

What do the screens show for `FC(F)(F)c1cc(C(F)(F)F)c2ccc(N3CCOCC3)nc2n1`?
D3 ag: 5; D1 ag: 0; D1 potentiator: -6; D1 antag: -2; D3 antag: 12

Results for COc1cc(OC)c2c(-c3ccccc3)cc(=O)oc2c1C(CCN1CCCC(C)C1)c1ccc(N(C)C)cc1 (configuration not stated) ?
D3 ag: -42; D1 ag: 22; D1 potentiator: -8; D1 antag: 1; D3 antag: inconclusive

Results for c1ccc(NC2=NCCN2CCCC2CCCC2)cc1 ?
D3 ag: -63; D1 ag: 2; D1 potentiator: -7; D1 antag: 11; D3 antag: inconclusive

What do the screens show for `CCOc1ccc(NC(=O)CSc2oc(-c3cccs3)nc2S(=O)(=O)c2ccc(C)cc2)cc1`?
D3 ag: 7; D1 ag: 4; D1 potentiator: -1; D1 antag: 3

What do the screens show for `CCc1c(C)nc(SCC(=O)Nc2nc(-c3ccc(OC)cc3)cs2)[nH]c1=O`?
D3 ag: 23; D1 ag: 9; D1 potentiator: -2; D1 antag: -33*; D3 antag: 29

How did Cc1ccc(-n2nc(-c3ccc(OC(F)(F)F)cc3)cc2N)cc1C do in these assays?
D3 ag: 2; D1 ag: 3; D1 potentiator: -4; D1 antag: -32*; D3 antag: 19
